Rows were chosen to be rich in hits. Some 2.4% of all compounds tested hit in one or more screens of this group.
eIF4E 4G PPI – inhibitors of eIF4E and eIF4G interaction in translation initiation. inhibition, % at 21.7 µM. P63073+Q04637. TR-FRET eIF4E-eIF4GI(517-606) binding, 2 h. 220,000 compounds, 0.37% hits;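 active = inhibition above about 30%, limit read from the data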;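 note: 0% = full FRET control wells and 100% = background wells lacking eIF4GI fragment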
eIF4H FP inh – inhibitors of RNA binding by human eIF4H. Q15056. eIF4H fluorescence polarization binding assay. inhibition, % at 35 µM. 290,000 compounds, 0.94% hits;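 note: calls also rest on retests at 20 µM and on dose response follow-up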
PERK inhibitor – inhibitors of human PERK kinase; Q9NZJ5; CHO PERK-DD fusion, SEAP luminescence translation reporter; inhibition, % at 5.6 µM; 220,000 compounds, 0.17% hits;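 active = inhibition above the mean inhibition of all tested compounds plus 3 SD, set separately per screening campaign, cut at about 2.9% in these data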;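 note: PERK kinase domain activated by AP20187 dimerizer at 100 nM; 0% = DMSO with dimerizer and 100% = rapamycin at 8.4 µM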
Target sequence (Q9NZJ5 whole entry, looked up, the tested form may be a part): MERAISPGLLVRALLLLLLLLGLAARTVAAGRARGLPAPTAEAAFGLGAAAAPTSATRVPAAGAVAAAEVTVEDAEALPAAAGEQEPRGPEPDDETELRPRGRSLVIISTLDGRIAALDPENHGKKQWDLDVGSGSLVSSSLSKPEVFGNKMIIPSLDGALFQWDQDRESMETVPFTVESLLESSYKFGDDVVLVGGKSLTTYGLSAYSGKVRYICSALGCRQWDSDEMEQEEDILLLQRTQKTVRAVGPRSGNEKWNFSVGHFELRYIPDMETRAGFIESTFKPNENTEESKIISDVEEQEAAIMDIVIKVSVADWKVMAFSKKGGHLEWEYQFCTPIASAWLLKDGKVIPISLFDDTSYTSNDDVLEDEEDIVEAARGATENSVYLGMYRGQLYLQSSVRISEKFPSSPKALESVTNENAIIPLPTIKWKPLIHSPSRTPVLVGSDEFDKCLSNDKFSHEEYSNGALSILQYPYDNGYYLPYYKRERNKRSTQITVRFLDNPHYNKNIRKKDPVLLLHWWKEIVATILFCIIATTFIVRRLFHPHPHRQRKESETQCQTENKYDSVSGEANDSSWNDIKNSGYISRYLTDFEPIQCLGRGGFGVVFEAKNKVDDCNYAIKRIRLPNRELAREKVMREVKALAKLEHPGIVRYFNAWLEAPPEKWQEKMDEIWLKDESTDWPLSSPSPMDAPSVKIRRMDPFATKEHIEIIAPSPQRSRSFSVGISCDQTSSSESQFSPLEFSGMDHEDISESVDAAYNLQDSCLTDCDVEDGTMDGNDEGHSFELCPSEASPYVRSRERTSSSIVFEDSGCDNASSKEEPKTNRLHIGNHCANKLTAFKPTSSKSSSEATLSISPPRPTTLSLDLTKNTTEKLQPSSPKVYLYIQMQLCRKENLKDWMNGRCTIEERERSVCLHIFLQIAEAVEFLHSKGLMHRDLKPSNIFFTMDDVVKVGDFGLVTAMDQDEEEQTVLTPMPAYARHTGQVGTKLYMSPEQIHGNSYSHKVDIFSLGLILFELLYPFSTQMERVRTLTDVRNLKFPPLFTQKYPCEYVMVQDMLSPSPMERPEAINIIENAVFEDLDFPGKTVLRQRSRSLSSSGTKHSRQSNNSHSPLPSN
PfM18AAP inh – blocks P. falciparum M18 aspartyl aminopeptidase; recombinant PfM18AAP, H-Glu-NHMec fluorogenic cleavage; inhibition, % at 7.35 µM; 290,000 compounds, 1.2% hits; AID 1822;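 active = inhibition above the campaign mean inhibition over all tested compounds plus 3 SD, cut at about 28% in these data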;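 note: 0% = plate median of test compound wells and 100% = 2 mM ZnCl2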
PABP1 MLLE inh – inhibitors of microRNA-mediated deadenylation, human PABP1 MLLE binding; P11940; 360,000 compounds, 0.36% hits; AID 588489; inhibition, % at 20 µM; GST-MLLE / FITC-PAM2 fluorescence polarization; in the data active = inhibition above about 35%, passing the limit was not always enough;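 note: plate controls were DMSO wells with GST-MLLE for no effect and wells lacking GST-MLLE protein for full effect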
PABP polyA inh – blocks human PABP binding to poly(A) RNA. P11940. fluorescence polarization. inhibition, % at 35 µM. 290,000 compounds, 1% hits. AID 2014;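 note: calls also rest on retests at 20 µM and on dose response follow-up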
An asterisk follows results filed as active; ? = inconclusive; . = not tested or not shown; + = active, no number; [ ] = remark or other dose. Unless noted, the rule behind the calls is not given here.

SMILES	eIF4E 4G PPI	eIF4H FP inh	PERK inhibitor	PfM18AAP inh	PABP1 MLLE inh	PABP polyA inh
COc1cc(C(=O)N/N=C/c2ccc(OC(=O)c3ccccc3)c(OC)c2)ccc1O	.	4	.	-3	-1	-6
Cc1ccc(N2C(=O)C3C(c4ccccc4)N4CCCN4C3(C)C2=O)cc1 (stereo unspecified)	1	-5	1	0	24	12
N#CCC(=O)N/N=C/c1ccc(OCc2ccccc2)cc1	0	-11	1	30*	-2	-6
CC(=O)OCC1OC(n2c(S)c(C#N)c(-c3ccccc3)c(C#N)c2=O)C(OC(C)=O)C(OC(C)=O)C1OC(C)=O (stereo unspecified)	.	.	.	.	-28	.
Cc1ccc(OCC(=O)Nc2ccc(S(=O)(=O)N(C)C3CCN(C)CC3)cc2)c(C)c1	.	-2	.	-4	-107	72*
CCCC(=O)N1CCCC1(C)C(=O)Nc1ccc(-n2cncn2)cc1 (stereo unspecified)	.	.	.	.	2	.
COCCOC(=O)c1[nH]c2c(c1C)C(=O)CC(c1ccco1)C2 (stereo unspecified)	8	84*	1	-4	7	37
O=C(Nc1cccc(-c2nc3cccnc3s2)c1)C1c2ccccc2Oc2ccccc21	34*	16	1	0	-46	0
CCN(CC)CCN1C(=O)C(=O)/C(=C(/O)c2ccc(C)cc2)C1c1cccnc1 (stereo unspecified)	97*	5	1	1	-6	11
CCN1C(=O)/C(=C/C=C2/Sc3ccc4ccccc4c3N2CCO)SC1=S	-8	21	0	50*	-37	4
Cc1nc(CC(=O)Nc2nccs2)cs1	.	-1	.	3	-6	-9
N#C/C(=C\c1ccccc1)C(=O)Nc1cccnc1	0	9	0	2	-2	3
O=C(c1ccco1)N1CCN(C(=O)c2cc(-c3ccncc3)nc3ccc(Br)cc23)CC1	.	.	-1	5	-45	.
O=C(O)c1cccnc1SCc1cn2cc(Cl)ccc2n1	-3	-2	3.0*	-5	0	-3
Cc1cccc(OC(=O)n2c(=S)oc3cc(Cl)ccc32)c1	1	?	1	19	-75	86*
CCn1c(C2CC(=O)N(Cc3ccccc3)C2)nc2ccccc21 (stereo unspecified)	52*[fluorescence artefact?]	-7	0	1	3	-1
Cc1ccc(-c2nnc(SCC(=O)N(C)C)nc2-c2ccc(C)cc2)cc1	.	-7	.	0	-10	-4
S=C(c1ccc(-c2ccccc2Cl)o1)N1CCOCC1	4	12	0	4	41*	17
O=C(Nc1ccc2ncccc2c1)c1ccccc1Cl	2	0	0	6	-132	74*
CCCCCCCCCCCCCCCC[n+]1ccccc1	.	.	.	.	1	.
S=c1nc(-c2ccccc2)oc2c1CCCC2	2	-8	2	-3	36	-3
Cc1ccc(S(=O)(=O)N2CCOCC2)cc1C(=O)N1c2ccccc2Sc2ccccc21	11	-8	-2	2	-3	-2
O=C1CCCC2=C1C(c1ccco1)Nc1ccc3ccccc3c12 (stereo unspecified)	21	80*	0	20	-4	84*
COc1ccc(C/C(C)=N/Nc2nc(C)cc(=O)[nH]2)cc1	0	-8	2	31*	-12	-3
CC(=O)NC(Cc1ccccc1)C(=O)OCC(=O)c1ccc(Cl)cc1 (stereo unspecified)	0	+	0	0	-12	99*
SMILES	eIF4E 4G PPI	eIF4H FP inh	PERK inhibitor	PfM18AAP inh	PABP1 MLLE inh	PABP polyA inh
CN1C=C(C(F)(F)F)C=C/C1=C(\C#N)c1nnc2n1CCCCC2	3	-8	3.1*	0	-4	0
CCN(CC)CCCN1C(=O)C(O)=C(C(=O)c2cccs2)C1c1ccccn1 (stereo unspecified)	.	.	0	-5	.	.
CCOc1ccccc1-c1nc(-c2ccc(NC(=O)Cc3ccccc3OC)cc2)no1	4	54*	0	9	-13	8.4*
Cc1cc(C)cc(OCC(=O)N/N=C/c2ccco2)c1	1	-7	0	1	4	-4
Cc1ccc(N=Nc2c(O)c3ccccc3[nH]c2=O)c(S(=O)(=O)N(C)C)c1	2	-6	3.3*	-3	.	16
CCOc1ccc(C(=O)OCC(=O)NCc2ccco2)cc1OCC	-4	30	2	7	-5	12
CCOC(=O)c1c(Nc2ccc(Cl)cc2)sc(/C=C2\C=Nc3ccccc32)c1O	-25	?	-1	-4	-55	115*
COc1cc2c(C)nc3c(c(C)nn3-c3ccccc3)c2cc1OC	0	7	0	-15	10	0
COc1cccc(N=Cc2ccc(O)cc2O)c1	3	?	2	9	-28	?
COc1ccc(OC)c(-c2oc3ccccc3c(=O)c2O)c1	-2	-7	0	-2	20	-8
CCN1C(=O)CC(C(=O)NCCc2ccc(S(N)(=O)=O)cc2)SC1=Nc1ccc(OC)cc1 (stereo unspecified)	1	+	2	0	1	83*
CCc1ccc(S(=O)(=O)/N=C2/C=C(Sc3ncn[nH]3)C(=O)c3ccccc32)cc1	32*[fluorescence artefact?]	-3	0	47*	46*	3
CC1CCCCN1C(=S)Nc1ccc(S(=O)(=O)N2CCCCC2)cc1 (stereo unspecified)	.	.	.	.	-75	.
CCN(CC)c1ccc2cc(C(=O)Nc3cccnc3N3CCOCC3)c(=O)oc2c1	.	63*	.	.	.	73*
N#Cc1c(N)sc(=S)c2c1CCCC2	12	?	0	8	48*	?
CCOC(=O)c1nc2sc(C)c(C)c2c(=O)[nH]1	-2	-3	-1	1	2	3
Cc1ccc2nc(C)cc(N/N=C/c3ccccc3O)c2c1	.	-1	.	0	5	0
C/C(=N\NC(=O)c1cc2ccccc2cc1O)c1cccs1	.	13	.	18	-18	2
CC1(C)CC(=O)C/C(=N/NC(=O)COc2ccc3ccccc3c2Br)C1	.	-3	.	0	-9	-9
COc1ccc(C(O)c2nc(-c3ccc(OC)c(OC)c3)cs2)cc1 (stereo unspecified)	.	.	.	.	8	.
CC(C)Oc1ccc(C(=O)NC2(C(F)(F)F)N=C3SCCN3C2=O)cc1 (stereo unspecified)	0	-7	0	-8	46*	-8
COC(=O)/C=c1/s/c(=C(\C#N)C(=O)NCc2ccco2)n(-c2ccc(C)cc2)c1=O	0	101*	1	0	-105	90*
Cc1ccccc1NC(=O)c1c(C)[nH]c(=S)c(C#N)c1-c1ccc(Cl)cc1	-2	2	0	9	5	8
COC(=O)CNC(c1ccccc1Cl)c1cc(Br)ccc1NS(=O)(=O)c1ccc(C)cc1 (stereo unspecified)	0	+	1	0	-2	66
CCCNC(=O)c1nnsc1S(=O)c1ccc(Cl)cc1 (stereo unspecified)	-3	-10	0	-284	37*	17
O=C(NC1CCC(O)CC1)c1cc(-c2ccco2)nc2ccccc12 (stereo unspecified)	40*	85*	1	1	10	4.8*
COC(=O)c1c(-c2ccc(C(C)(C)C)cc2)csc1NC(=O)C1C2CCC(O2)C1C(=O)O (stereo unspecified)	-6	-10	1	28*	13	-16

Screening data (PubChem)
